Laboratory results: PMC3218832

Legend:
Assay in all cases: protein binding microarray; high values mean tight binding
Details in all cases: dsDNA, one strand shown
RELARELA (p65 homodimer) = RELARELA (p65 homodimer) (Homo sapiens, UniProt Q04206 1-307)
p50p50 homodimer = p50p50 homodimer (Homo sapiens, UniProt P19838 7-356)
p52p52 homodimer = biological target: T1, p52p52 homodimer (Homo sapiens, UniProt Q00653 4-332)
T1 sequence: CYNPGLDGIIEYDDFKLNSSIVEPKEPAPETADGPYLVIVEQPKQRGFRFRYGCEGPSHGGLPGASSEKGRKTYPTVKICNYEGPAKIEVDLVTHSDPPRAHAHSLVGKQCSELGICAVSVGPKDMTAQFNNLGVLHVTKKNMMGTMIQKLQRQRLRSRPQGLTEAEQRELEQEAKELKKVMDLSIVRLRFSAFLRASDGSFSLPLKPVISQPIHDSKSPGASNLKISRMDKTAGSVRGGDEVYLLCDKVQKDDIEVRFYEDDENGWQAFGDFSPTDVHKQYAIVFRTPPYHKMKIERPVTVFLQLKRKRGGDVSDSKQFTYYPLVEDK

[1] = biological target: RELA (p65) subunit of heterodimer;p50 subunit (Homo sapiens;Homo sapiens, UniProt Q04206;P19838 1-307;7-356)
Chain of RELA (p65) subunit of heterodimer;p50 subunit (Q04206 1-307, chain 1 of 2): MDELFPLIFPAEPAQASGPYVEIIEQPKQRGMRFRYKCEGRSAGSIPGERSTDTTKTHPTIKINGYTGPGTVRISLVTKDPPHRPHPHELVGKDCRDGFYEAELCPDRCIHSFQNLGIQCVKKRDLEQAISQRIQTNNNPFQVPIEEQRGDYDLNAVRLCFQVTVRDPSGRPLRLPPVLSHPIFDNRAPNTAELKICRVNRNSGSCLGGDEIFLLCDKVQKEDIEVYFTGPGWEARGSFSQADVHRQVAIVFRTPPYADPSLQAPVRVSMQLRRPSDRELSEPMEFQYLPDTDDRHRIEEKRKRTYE
Chain of RELA (p65) subunit of heterodimer;p50 subunit (P19838 7-356, chain 2 of 2): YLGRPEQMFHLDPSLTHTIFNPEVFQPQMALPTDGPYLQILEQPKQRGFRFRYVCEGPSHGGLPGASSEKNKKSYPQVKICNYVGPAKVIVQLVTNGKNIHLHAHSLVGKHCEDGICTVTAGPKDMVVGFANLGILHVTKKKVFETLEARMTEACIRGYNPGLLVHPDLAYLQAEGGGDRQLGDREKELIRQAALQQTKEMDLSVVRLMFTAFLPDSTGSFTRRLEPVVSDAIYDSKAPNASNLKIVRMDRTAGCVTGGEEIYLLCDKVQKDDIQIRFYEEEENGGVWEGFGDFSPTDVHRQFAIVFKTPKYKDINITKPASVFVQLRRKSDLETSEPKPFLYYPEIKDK

[2] = biological target: RELA (p65) subunit of heterodimer;p52 subunit (Homo sapiens;Homo sapiens, UniProt Q04206;Q00653 1-307;4-332)
RELB subunit;p50 subunit = RELB subunit;p50 subunit (Homo sapiens;Homo sapiens, UniProt Q01201;P19838 120-401;7-356)
RELB subunit;p52 subunit = biological target: T2, RELB subunit;p52 subunit (Homo sapiens;Homo sapiens, UniProt Q01201;Q00653 120-401;4-332)
T2 sequence 1: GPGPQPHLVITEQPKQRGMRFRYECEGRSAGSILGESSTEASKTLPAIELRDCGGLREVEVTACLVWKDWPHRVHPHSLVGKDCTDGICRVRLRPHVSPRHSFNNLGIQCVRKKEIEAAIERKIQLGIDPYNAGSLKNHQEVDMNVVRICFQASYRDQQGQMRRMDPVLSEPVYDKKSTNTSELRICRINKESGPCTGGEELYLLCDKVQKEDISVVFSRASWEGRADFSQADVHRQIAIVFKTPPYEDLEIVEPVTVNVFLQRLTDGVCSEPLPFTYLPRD
T2 sequence 2: T1 sequence

[3] = biological target: C-Rel subunit;p50 subunit (Homo sapiens;Homo sapiens, UniProt Q04864;P19838 1-285;7-356)
[4] = biological target: T3, C-Rel subunit;p52 subunit (Homo sapiens;Homo sapiens, UniProt Q04864;Q00653 1-285;4-332)
T3 sequence 1: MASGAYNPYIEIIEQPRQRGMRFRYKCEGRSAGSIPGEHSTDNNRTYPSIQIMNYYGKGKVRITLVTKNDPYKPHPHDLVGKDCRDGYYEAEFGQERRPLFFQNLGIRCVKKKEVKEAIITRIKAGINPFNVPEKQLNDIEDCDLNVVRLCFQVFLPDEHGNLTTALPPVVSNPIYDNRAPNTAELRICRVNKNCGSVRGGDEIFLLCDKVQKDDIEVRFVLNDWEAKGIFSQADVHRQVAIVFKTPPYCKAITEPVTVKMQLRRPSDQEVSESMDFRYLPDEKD
T3 sequence 2: T1 sequence

Chain of p50p50 homodimer (P19838 7-356): as the sequence (P19838 7-356, chain 2 of 2) above
Chain of RELARELA (p65 homodimer) (Q04206 1-307): as the sequence (Q04206 1-307, chain 1 of 2) above

Row | Sequence | binding signal (RELARELA (p65 homodimer)) [z-score] | binding signal (p50p50 homodimer) [z-score] | binding signal (p52p52 homodimer) [z-score] | binding signal [1] [z-score] | binding signal [2] [z-score] | binding signal (RELB subunit;p50 subunit) [z-score] | binding signal (RELB subunit;p52 subunit) [z-score] | binding signal [3] [z-score] | binding signal [4] [z-score]
1 | CAGTAGCTCCT | -0.468 | -1.98 | -0.806 | -1.09 | -1.13 | -1.24 | -1.1 | -1.72 | -1.02
2 | AAGGTATTCCT | -0.0185 | -0.222 | -0.0124 | -0.477 | -0.138 | -0.322 | -0.266 | -0.255 | -0.012
3 | CAAGATTCCCT | 0.527 | 1.13 | 0.975 | 0.96 | 0.948 | 1.02 | 1.01 | 1.06 | 0.715
4 | GGGTTTGCCCT | 1.25 | -0.184 | 0.265 | 0.277 | 0.423 | -0.518 | -0.154 | 0.409 | 0.225
5 | CAGGTCGCCCC | -0.367 | -0.385 | -0.232 | -0.268 | -0.328 | -0.18 | -0.126 | 0.016 | -0.13
6 | CAGTGGGTCCT | -0.388 | -1.79 | -0.509 | -1.1 | -0.79 | -0.698 | -0.708 | -1.36 | -1.08
7 | GAGTAAGCCCC | -0.458 | 0.604 | 0.178 | 0.392 | 0.155 | 0.171 | 0.116 | 0.263 | 0.236
